One experiment has as its target AgAbp1. Nature of the experiment: SPOT peptide array binding signal intensity (averaged, normalized) (arbitrary units (background-subtracted, floor 0; scale differs between SH3 domains)); higher = stronger binding of the SH3 domain to the peptide. In a few lines:
(§1)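 GST-SH3 fusions from four yeast species, purified on glutathione Sepharose, were incubated at 10 μg/ml overnight at 4°C on membranes of synthetic 15-mer peptides in which cysteines were replaced with serines. Binding signal is the normalized, background-subtracted spot intensity averaged over replicates, in domain-specific arbitrary units.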
On to SSSSTPPTLPPRRIE, for which the “SPOT peptide array binding signal intensity” value was found to be 7.5.

A further experiment deals with AgBbc1. The description is as above. The method, boiled down:
as §1
SSSSTPPTLPPRRIE: the “SPOT peptide array binding signal intensity” value came to 673.

The target in another experiment is AgBem1-D1. The description is as above. The method, boiled down: as §1
In the case of SSSSTPPTLPPRRIE, the “SPOT peptide array binding signal intensity” value was 42.

The target of the next experiment is AgBzz1-D1. Described as above. The method, boiled down:
as §1
For the molecule SSSSTPPTLPPRRIE, the “SPOT peptide array binding signal intensity” value is 49.

Another experiment addresses AgBzz1-D2. Described as above. In a few lines:
as §1
Take SSSSTPPTLPPRRIE: the “SPOT peptide array binding signal intensity” value was no more than 0.

The target of a further experiment is AgCyk3. The experiment is described as above. In a few lines: as §1
Take SSSSTPPTLPPRRIE: the “SPOT peptide array binding signal intensity” value came out at 2.

For another experiment, the target named is AgFus1. Described as above. In a few lines: as §1
In the case of SSSSTPPTLPPRRIE, the “SPOT peptide array binding signal intensity” value was no more than 0.

A further experiment concerns the target AgHof1. The description is as above. In a few lines: as §1
For SSSSTPPTLPPRRIE, the “SPOT peptide array binding signal intensity” value stood at 55.

The target in another experiment is AgHse1. The description is as above. In a few lines:
as §1
SSSSTPPTLPPRRIE: the “SPOT peptide array binding signal intensity” value was found to be 42.5.

A further experiment concerns the target AgLsb1. The description is as above. The method, boiled down:
as §1
Consider SSSSTPPTLPPRRIE, for which the “SPOT peptide array binding signal intensity” value amounted to 1840.

Another experiment addresses AgLsb4. The experiment is described as above. In a few lines: as §1
Regarding SSSSTPPTLPPRRIE, the “SPOT peptide array binding signal intensity” value amounted to 9180.

Another experiment addresses AgMyo5. The experiment is described as above. In a few lines:
as §1
For SSSSTPPTLPPRRIE, the “SPOT peptide array binding signal intensity” value was found to be 93.5.

A further experiment addresses AgNbp2. The description is as above. In a few lines:
as §1
With SSSSTPPTLPPRRIE, the “SPOT peptide array binding signal intensity” value turned out to be 10.

In the next experiment the target is AgRvs167. Described as above. The method, boiled down: as §1
With SSSSTPPTLPPRRIE, the “SPOT peptide array binding signal intensity” value turned out to be 2660.

Another experiment has as its target AgSho1. The experiment is described as above. The method, boiled down: as §1
On to SSSSTPPTLPPRRIE, for which the “SPOT peptide array binding signal intensity” value was found to be 1.

In the next experiment the target is AgSla1-D1-D2. Described as above. The method, boiled down:
as §1
Consider SSSSTPPTLPPRRIE, for which the “SPOT peptide array binding signal intensity” value was no more than 0.

For another experiment, the target named is AgSla1-D3. The description is as above. The method, boiled down:
as §1
In the case of SSSSTPPTLPPRRIE, the “SPOT peptide array binding signal intensity” value is no more than 0.

The next experiment concerns the target CaAbp1-D1. The description is as above. In a few lines: as §1
Regarding SSSSTPPTLPPRRIE, the “SPOT peptide array binding signal intensity” value was determined as 24.

For the next experiment, the target named is CaAbp1-D2. The experiment is described as above. In a few lines:
as §1
On to SSSSTPPTLPPRRIE, for which the “SPOT peptide array binding signal intensity” value came out at 34.5.

For another experiment, the target named is CaBbc1. The experiment is described as above. In a few lines:
as §1
As for SSSSTPPTLPPRRIE, the “SPOT peptide array binding signal intensity” value came to 1390.

The next experiment addresses CaBem1-D1. Described as above. The method, boiled down: as §1
With SSSSTPPTLPPRRIE, the “SPOT peptide array binding signal intensity” value was determined as 4.

A further experiment has as its target CaBzz1-D1. The description is as above. The method, boiled down:
as §1
Take SSSSTPPTLPPRRIE: the “SPOT peptide array binding signal intensity” value was 16.

The target in another experiment is CaBzz1-D2. The experiment is described as above. The method, boiled down:
as §1
Consider SSSSTPPTLPPRRIE, for which the “SPOT peptide array binding signal intensity” value was no more than 0.

A further experiment has as its target CaCyk3. Described as above. The method, boiled down: as §1
As to SSSSTPPTLPPRRIE, the “SPOT peptide array binding signal intensity” value is 2.

Another experiment deals with CaFus1. Described as above. The method, boiled down:
as §1
SSSSTPPTLPPRRIE: the “SPOT peptide array binding signal intensity” value was 77.

A further experiment addresses CaHof1. The description is as above. In a few lines:
as §1
Consider SSSSTPPTLPPRRIE, for which the “SPOT peptide array binding signal intensity” value is 8.75.

Another experiment has as its target CaHse1. Described as above. In a few lines: as §1
For the molecule SSSSTPPTLPPRRIE, the “SPOT peptide array binding signal intensity” value came out at 731.

The target of another experiment is CaLsb1. The experiment is described as above. The method, boiled down:
as §1
In the case of SSSSTPPTLPPRRIE, the “SPOT peptide array binding signal intensity” value was 57.5.

A further experiment deals with CaLsb4. The experiment is described as above. In a few lines:
as §1
On to SSSSTPPTLPPRRIE, for which the “SPOT peptide array binding signal intensity” value came to 7260.

In the next experiment the target is CaMyo5. Described as above. In a few lines: as §1
Consider SSSSTPPTLPPRRIE, for which the “SPOT peptide array binding signal intensity” value was no more than 0.

A further experiment concerns the target SpBzz1-D2. The experiment is described as above. In a few lines:
as §1
Consider HVRRSILALPLGVLL, for which the “SPOT peptide array binding signal intensity” value is no more than 0.

The target of a further experiment is SpCyk3. The experiment is described as above. In a few lines: as §1
With HVRRSILALPLGVLL, the “SPOT peptide array binding signal intensity” value came out at 3.

In a further experiment the target is SpHof1. The description is as above. In a few lines: as §1
HVRRSILALPLGVLL: the “SPOT peptide array binding signal intensity” value turned out to be 49.

For the next experiment, the target named is SpHof1-2. Described as above. The method, boiled down: as §1
HVRRSILALPLGVLL: the “SPOT peptide array binding signal intensity” value amounted to 8.5.

A further experiment addresses SpHof1-3. Described as above. The method, boiled down:
as §1
For HVRRSILALPLGVLL, the “SPOT peptide array binding signal intensity” value was 180.

In a further experiment the target is SpHse1. The description is as above. The method, boiled down: as §1
With HVRRSILALPLGVLL, the “SPOT peptide array binding signal intensity” value worked out at 508.

For another experiment, the target named is SpLsb1. The experiment is described as above. In a few lines:
as §1
As to HVRRSILALPLGVLL, the “SPOT peptide array binding signal intensity” value is 2.

Another experiment concerns the target SpLsb4. The description is as above. In a few lines:
as §1
As to HVRRSILALPLGVLL, the “SPOT peptide array binding signal intensity” value came to 73.5.

The next experiment has as its target SpMyo1. Described as above. The method, boiled down: as §1
On to HVRRSILALPLGVLL, for which the “SPOT peptide array binding signal intensity” value was 2.5.

The next experiment deals with SpNbp2. Described as above. The method, boiled down:
as §1
As for HVRRSILALPLGVLL, the “SPOT peptide array binding signal intensity” value worked out at 194.

Another experiment concerns the target SpPex13. The description is as above. The method, boiled down: as §1
HVRRSILALPLGVLL: the “SPOT peptide array binding signal intensity” value was no more than 0.

The next experiment has as its target SpRvs167. Described as above. In a few lines: as §1
In the case of HVRRSILALPLGVLL, the “SPOT peptide array binding signal intensity” value is 9.83.

A further experiment deals with SpSla1-D1-D2. The description is as above. In a few lines:
as §1
For HVRRSILALPLGVLL, the “SPOT peptide array binding signal intensity” value turned out to be 2.

The target of another experiment is SpSla1-D3. Described as above. In a few lines:
as §1
In the case of HVRRSILALPLGVLL, the “SPOT peptide array binding signal intensity” value was 1.

Source of the values: the supplement of paper PMC4466140.
